An excerpt weighted towards active compounds, which were near 21% of everything screened.
D3 ag: qHTS of D3 Dopamine Receptor Agonist: qHTS | D(3) dopamine receptor (Homo sapiens), P35462 | D3R DiscoveRx beta-arrestin cells, luminescence, 90 min | max activation, % | hit rate 0.58% among 410,000 | AID 652048, 2013; in the data active = max activation above about 30%; note: 0% is about no effect
Target sequence (P35462 whole entry, looked up): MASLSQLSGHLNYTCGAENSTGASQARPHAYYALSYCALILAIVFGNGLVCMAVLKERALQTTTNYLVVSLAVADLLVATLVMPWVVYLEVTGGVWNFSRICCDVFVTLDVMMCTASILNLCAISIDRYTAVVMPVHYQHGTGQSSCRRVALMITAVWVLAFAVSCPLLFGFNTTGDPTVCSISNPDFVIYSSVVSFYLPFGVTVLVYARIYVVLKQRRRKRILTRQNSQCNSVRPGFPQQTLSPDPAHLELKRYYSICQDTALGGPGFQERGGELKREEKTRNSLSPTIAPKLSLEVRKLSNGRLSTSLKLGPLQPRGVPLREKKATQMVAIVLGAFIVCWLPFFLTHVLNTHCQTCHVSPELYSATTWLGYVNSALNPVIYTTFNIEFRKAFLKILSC
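Cells at 1500/well, incubated overnight, then treated with pinned compounds (dopamine as control) for 90 min at 37 degrees C. DiscoveRx reagent added for 30 - 60 minutes at room temperature; luminescence read.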
TDP1 cell noCPT: qHTS for Inhibitors of human tyrosyl-DNA phosphodiesterase 1 (TDP1): qHTS in cells in absence of CPT; DT40 Tdp1-/- hTDP1 cells, no CPT, ATP luminescence, 48 h; AID 686978, 2013; hit rate 15% among 420,000; Potency, µM (series often up to 46.2 µM), inactives show top-dose activity change, negative = growth inhibition, most hits filed as inhibitors; note: potency is the fitted concentration of half-maximal effect; % is set by controls: 0 for no effect and ±100 for the full control effect; nearly all actives have a fitted effect of over 55% in size
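Chicken DT40 Tdp1-/- cells complemented with human TDP1, screened without camptothecin (DMSO vehicle only), 400 cells/well. Compounds pin-transferred, cells incubated at 37 °C for at least 48 hr. Growth read as ATP-dependent luminescence (CellTiter-Glo, 30 min at RT).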
TDP1 cell CPT: qHTS for Inhibitors of human tyrosyl-DNA phosphodiesterase 1 (TDP1): qHTS in cells in presence of CPT; hit rate 12% among 420,000; chicken DT40 Tdp1-/-;hTDP1 cells + 20 nM CPT, ATP luminescence, 48 h; Potency, µM (doses to about 46.2 µM), without a hit: at the top dose activity change, negative = growth inhibition, hits mostly inhibitors; note: potency is the fitted concentration of half-maximal effect; % is set by controls: 0 for no effect and ±100 for the full control effect; nearly all actives have a fitted effect of over 55% in size
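Chicken DT40 Tdp1-/- cells complemented with human TDP1, 400 cells/well, exposed to compounds plus 20 nM camptothecin for at least 48 h at 37 C; viability read as ATP content by CellTiter-Glo luminescence.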
IL1B secr inh: qHTS for Inhibitors of Inflammasome Signaling: IL-1-beta AlphaLISA Primary Screen; AID 743279, 2014; hit rate 4.7% among 360,000; activity change, % at 57.5 µM; THP-1 LPS/ATP IL-1B secretion, AlphaLISA, 16 h; active compounds read low; in the data active = activity change below about -50%; inconclusive = mostly about -30% to -49%; note: % is set by controls: 0 for no effect and ±100 for the full control effect
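Secreted IL-1B measured by AlphaLISA bead assay after 16 h compound exposure of THP-1 cells; compounds (final up to 57.5 uM) added 1 h before LPS (250 ng/mL) and ATP (1.25 mM) stimulation; lower signal means less secretion.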
DRD3 antagonist: qHTS of D3 Dopamine Receptor Antagonist: qHTS. D3R cells, DiscoveRx beta-arrestin luminescence, antagonist mode; active compounds read low. D(3) dopamine receptor (Homo sapiens), P35462. max response, negative = inhibition, %. hit rate 2.5% among 360,000; in the data active = max response below about -50%; inconclusive = no clear call, values can overlap the other calls; note: % is set by controls: 0 for no effect and ±100 for the full control effect
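Cells expressing the human receptor were seeded at 1500 cells/well, incubated overnight at 37 degrees C in 5% CO2, then exposed to library compounds with dopamine controls for 90 minutes at 37 degrees C before luminescent detection.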
ClpP mod: qHTS Assay for Activators of ClpP; Potency, µM (top dose mostly 57.5 µM), for inactives: at the top dose activity change, negative = active; purified B. subtilis ClpP, FRET peptide cleavage, 20 min; ATP-dependent Clp protease proteolytic subunit (Bacillus subtilis (strain 168)), P80244; hit rate 1.9% among 340,000; AID 651965, 2013; active = well fitted falling curve with a large enough effect; inconclusive = small, poorly fitted or top-dose-only effect; inactive = no such curve, though single readings can be large or run the other way; note: potency is the fitted concentration of half-maximal effect; the source files actives as falling curves though it sought activators and does not explain the sign; nearly all actives have a fitted effect of over 65% in size
Target sequence (P80244 whole entry, looked up): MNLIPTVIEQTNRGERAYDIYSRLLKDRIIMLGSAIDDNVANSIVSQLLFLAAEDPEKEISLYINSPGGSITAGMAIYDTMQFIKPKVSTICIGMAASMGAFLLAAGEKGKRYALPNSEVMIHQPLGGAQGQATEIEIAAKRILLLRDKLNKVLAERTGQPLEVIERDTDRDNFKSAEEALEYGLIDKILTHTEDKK
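Purified B. subtilis ClpP, 10 microg/mL final in Tris/HCl pH8 with KCl, BSA, glycerol and Tween-20, cleaved an Abz/nitrotyrosine-quenched decapeptide. Fluorescence (ex 320, em 430) was read at 0 and 20 min at room temperature. Delta was normalized to 5.8 microM ADEP and DMSO/no-enzyme controls.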
Numbers without * were called inactive; ? = inconclusive; · = not tested or not shown; [ ] = dose if it differs, or a comment. Unless noted, calls come from the whole dose curve; as a rule, active = well fitted inhibition curve with a large enough effect; inconclusive = small, poorly fitted or top-dose-only effect; inactive = flat fitted curve, though single readings scatter.

SMILES	D3 ag	TDP1 cell noCPT	TDP1 cell CPT	IL1B secr inh	DRD3 antagonist	ClpP mod
CCOc1ccc(C(=O)NC(=S)Nc2cccc(NC(=O)c3ccco3)c2)cc1[N+](=O)[O-]	-7.6	14.6µM*	?	?	-68.6*	2.4%
COc1ccc(S(=O)(=O)N2CCOC2CNC(=O)C(=O)NCCCN2CCCC2=O)cc1OC (stereo not drawn)	-3.8	-7.6%	-1.2%	-13.7	-23.0	-2.8%
O=C(N/N=C/c1c(O)ccc2ccccc12)c1cccnc1	25.8	1.03µM*	1.16µM*	195.0	25.3	·
CCc1ccc(NC(=O)CN(c2ccc(OC)cc2)S(=O)(=O)c2c(C)nn(C)c2C)cc1	-1.1	-2.2%	?	19.9	0.0	0.6%
CSc1ccc(/C=C/C(=O)c2ccc(NC(C)=O)cc2)cc1	-19.1	20.6µM*	16.4µM*	?	-11.3	-3.1%
CCC(C)Sc1ccc([C@H]2N[C@@](C)(C(=O)OC)[C@H]3C(=O)N(CC)C(=O)[C@@H]23)cc1OC (stereo partly drawn)	2.4	?	?	34.7	33.4	-4.5%
COc1ccc(S(=O)(=O)Nc2cc3c4c(c2)CC(=O)N4CCC3)cc1C	4.7	?	?	19.5	4.0	-11.3%
Cc1c(-c2cccc(NC(=O)Nc3ccccc3)c2)nc2ncccn12	-4.4	?	?	·	·	4.6%
Cc1c(C(=O)OCC(=O)N(C)c2ccccc2)cccc1[N+](=O)[O-]	-11.9	-24.6%	2.3%	1.9	-16.7	·
C=CCn1c(COc2cccc3ccc(C)nc23)nnc1SCC(=O)OC	0.6	6.1%	10.4%	42.2	31.0	28.2µM*
Cc1ccsc1C(=O)N(C)CC(=O)Nc1ccccc1Br	2.2	-16.5%	-2.4%	-3.4	4.5	-3.6%
O=C(O)c1ccccc1C(=O)NCCc1ccc(Cl)cc1	3.7	-16.9%	-19.5%	0.5	10.7	0.7%
Cc1ccc(NC(=O)C(=O)NCC(c2cccnc2)N2CCN(C)CC2)cc1C (stereo not drawn)	1.8	-3.7%	-1.9%	·	·	-2.4%
COc1ccc(C(=O)CC(Nc2ccc([N+](=O)[O-])cc2)c2ccc(OC)cc2)cc1 (stereo not drawn)	-14.2	18.4µM*	?	-7.5	-28.6	0.0%
CN(c1ccc(C(=O)Nc2cccnc2)cc1)S(=O)(=O)c1ccccc1	-0.6	-25.8%	-1.1%	13.0	-2.0	·
Cc1cccc(NC(=O)C(C)Sc2ncnc3sccc23)c1 (stereo not drawn)	2.3	14.6µM*	18.4µM*	-1.6	-1.3	-1.4%
COc1cc(OC)cc(-c2c(Sc3ccccc3)c3cc(-c4cnc(OC)nc4)ccc3n2C)c1	40.0*	-28.5%	-13.0%	20.1	?	?
COc1ccc(NC(=O)CNC(=O)c2nn(-c3ccc(OC)c(Cl)c3)c(=O)c3ccccc23)c(OC)c1	30.4*	16.4µM*	?	-4.3	81.6	·
COc1ccc(C(=O)c2ccc(N(C)C)cc2)c(OC)c1	10.7	2.82µM*	3.16µM*	-8.7	14.6	-1.3%
Cc1cccc(CCNc2ncnc3onc(-c4ccc(Cl)cc4)c23)c1	7.9	18.4µM*	?	·	·	-10.0%
CC(Nc1cc(N2CCN(S(C)(=O)=O)CC2)ccc1[N+](=O)[O-])c1ccccc1 (stereo not drawn)	2.5	16.4µM*	?	-52.0*	2.5	-9.7%
Oc1ccc(C(=S)N2CCN(Cc3ccccc3)CC2)cc1	-6.1	?	?	-1.1	-6.9	-2.3%
O=C(c1cccs1)N1C[C@H](O)[C@@H](n2cc(-c3ccc(F)cc3)nn2)C[C@@H]1c1ccccc1	1.5	-8.9%	-21.7%	?	22.5	-0.7%
C[C@@]12CC(=O)C3=C(CCCC3=O)N1CCc1ccccc12	·	-1.7%[9.04 µM]	-4.2%[9.04 µM]	·	·	·
O=C(O)c1ccc(N2C(=O)CSC2=S)cc1	8.4	?	?	-62.3*	-4.4	·
SMILES	D3 ag	TDP1 cell noCPT	TDP1 cell CPT	IL1B secr inh	DRD3 antagonist	ClpP mod
Cc1cccc(NC(=O)Cn2cc(C=O)c3ccccc32)c1	7.9	?	?	63.4	2.2	-2.1%
O=C1COc2ccc(NC(=O)c3ccccc3C(=O)O)cc2N1	1.2	5.5%	4.1%	9.9	0.5	-3.0%
CS(=O)(=O)Nc1ccc(N2CCN(c3ccc(C(F)(F)F)cn3)CC2)nc1	5.3	?	?	-12.3	16.9	1.1%
Cc1ccsc1C(=O)NNC(=O)c1cccc(S(=O)(=O)N2CCCC2)c1	-5.9	?	?	2.2	-0.6	0.8%
CC(C)(C)c1ccc(C(=O)N2CCC2(C)C(=O)Nc2cccc3ncccc23)cc1 (stereo not drawn)	83.7*	20.6µM*	23.1µM*	19.9	-17.2	-23.5%
CCN(C[C@H]1N[C@@](Cc2ccccc2)(C(=O)OC)[C@H]2C(=O)N(Cc3ccccc3)C(=O)[C@@H]12)C(=O)COc1ccccc1	-21.1	18.4µM*	20.6µM*	-20.5	0.0	1.5%
O=C(C[C@H]1C[C@H](C(=O)N2CCOCC2)[C@@]2(CCC3CCCC3)c3[nH]c4cc(-c5ccco5)ccc4c3CCN2C1=O)NCc1cccc(C(F)(F)F)c1	7.0	?	16.4µM*	-52.8*	?	4.2%
COc1cc(NC(=O)N2CCC(CN3CCOCC3)CC2)cc(OC)c1OC	-3.5	-13.5%	-19.8%	·	·	0.5%
Cc1cc(C)n(-c2nc(NCCCN(C)C)c3c4c(sc3n2)COC(C)(C)C4)n1	1.4	?	-0.4%	-62.2*	3.0	-2.3%
CCOC(=O)c1cc(-c2ccccc2)n(CCC(=O)Nc2cc(C)cc(C)c2)c1C	-11.0	14.6µM*	14.6µM*	·	·	-12.2%
CSCCC(NS(=O)(=O)c1ccc(C)cc1)C(=O)NC1CCCCCC1 (stereo not drawn)	-13.7	20.6µM*	?	0.4	7.7	-1.8%
CCOC(=O)C1CCN(C(=O)c2cccc(S(=O)(=O)N3c4ccccc4CC3C)c2)CC1 (stereo not drawn)	-7.4	?	?	3.9	-16.2	-3.8%

High-throughput results deposited in PubChem by National Center for Advancing Translational Sciences (NCATS).
